Compound activity deposited in PubChem BioAssay by several laboratories.
Rows were chosen to be rich in hits. Some 4.2% of all compounds tested hit in one or more screens of this group.
GDH-TPI inh – inhibits GDH-TPI coupling enzymes, artifact for Mtb FBA screen; inhibition, % at 4.8 µM; 360,000 tested, 1.2% active; GDH-TPI coupled enzyme counterscreen, NADH absorbance; AID 588335
CCHF vOTU inh – blocks the CCHF virus ovarian tumor domain protease; CCHFV vOTU protease, Pep-AMC fluorescence; inhibition, % at 11.5 µM; 370,000 tested, 0.55% active
FBA Mtb inh – inhibits M. tuberculosis FBA enzyme; inhibition, % at 1 µM; 360,000 tested, 2.3% active; purified M. tuberculosis FBA, fluorescence read-out; AID 588726; in the data active = inhibition above about 27%
Target sequence (P9WQA3 whole entry, looked up): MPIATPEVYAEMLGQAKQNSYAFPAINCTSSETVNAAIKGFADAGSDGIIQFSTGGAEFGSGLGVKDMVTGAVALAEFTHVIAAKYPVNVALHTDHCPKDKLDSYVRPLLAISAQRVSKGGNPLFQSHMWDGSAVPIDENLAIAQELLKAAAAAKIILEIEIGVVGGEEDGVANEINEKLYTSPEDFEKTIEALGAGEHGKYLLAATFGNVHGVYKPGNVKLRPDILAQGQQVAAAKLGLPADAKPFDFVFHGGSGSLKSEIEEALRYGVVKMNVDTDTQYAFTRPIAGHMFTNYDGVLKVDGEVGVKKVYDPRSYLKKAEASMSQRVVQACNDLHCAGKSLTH
RecA intein inh – Mtb RecA intein splicing inhibition. 290,000 tested, 0.75% active. AID 2221. P9WHJ3. inhibition, % (test concentration not listed). cell-free RecA intein splicing, fluorescence; in the data active = inhibition above about 30%
Each line names hits and unclear results; the compound was inactive in the other large screens; ! = not confirmed by another sample. Rule as the data show it, unless noted: active = inhibition above about 30%; inactive = the rest.

N#Cc1nc(-c2cccs2)oc1N1CCOCC1	FBA Mtb inh active
CCOC(=O)c1nn(-c2ccccc2)c(C(=O)OCC)c1N	FBA Mtb inh active
CN(Cc1ccccn1)C(=O)C1CCC(=O)N(Cc2cccc(C(F)(F)F)c2)C1 (centres undefined)	none
CCN1CCN(CC(O)COc2ccc(C)c(C)c2)CC1 (centres undefined)	none
C=CCOc1ccc(/C=C2\SC(N3CCCCC3)=NC2=O)cc1	GDH-TPI inh 38
O=C(/C=C/c1cccc(F)c1)OCC(=O)N1CCc2ccccc21	none (no result: RecA intein inh)
O=c1/c(=C/c2ccc(O)cc2)sc2n1CCCN=2	none (no result: RecA intein inh)
CC(C)(C)S(=O)N1C[C@H]2CC(=O)C(CCO)=C2[C@@H]1CCO (some centres undefined)	none (no result: GDH-TPI inh, FBA Mtb inh, RecA intein inh)
CCOc1cc2[nH]c(=S)n(CCOC)c(=O)c2cc1OCC	GDH-TPI inh 33
CCOP(=O)(OCC)c1nc(-c2cccc([N+](=O)[O-])c2)oc1N1CCCCC1	none
Oc1ccc(/C=N/NC(=S)Nc2cccnc2)cc1	GDH-TPI inh 36
CN(C)C=Nc1ccc2nn(-c3ccccc3)nc2c1	FBA Mtb inh 177
O=C(c1cc(Cl)cc(Cl)c1)N1CCC(Oc2cccnc2)CC1	none (no result: GDH-TPI inh, FBA Mtb inh, RecA intein inh)
COc1cccc(-c2c(C(=O)N/N=C/c3sccc3C)nnn2-c2nonc2N)c1	GDH-TPI inh 34.8
COc1ccc(-c2nc(=S)c3c(n2CCN2CCOCC2)CC(C)(C)OC3)cc1	GDH-TPI inh 38
COC(=O)c1cc2c(s1)=NC=NP=2(N1CCOCC1)N1CCOCC1	GDH-TPI inh 30.8!
CCc1ccccc1N(C(=O)c1snc(C(N)=O)c1N)C(C(=O)NCC1CCCO1)c1c[nH]c2ccccc12 (centres undefined)	none
CCOC(=O)c1c(S(=O)(=O)NCCCc2ccco2)c(C)n(C)c1C	none
Nc1nonc1-n1nnc(C(=O)N/N=C/c2ccco2)c1-c1ccccc1	none
COC(=O)/C=C1\S/C(=N/N=C/c2ccco2)NC1=O	GDH-TPI inh 32.7
Cc1cccn2c(=O)c3cc(S(=O)(=O)c4ccc(F)cc4)c(=N)n(Cc4ccco4)c3nc12	FBA Mtb inh 116
Cc1nn(-c2ccccc2)c2sc(-c3n[nH]c(=S)o3)cc12	GDH-TPI inh 42.2, FBA Mtb inh active
CC(C)c1c(C(=O)N/N=C/C=C/c2ccccc2)nnn1-c1nonc1N	GDH-TPI inh 38.8
CCCOc1ccccc1/C=C1\SC(N2CCCCC2)=NC1=O	none
COc1ccccc1-c1oc2ccccc2c1-c1ccc2cc[nH]c2c1	none (no result: RecA intein inh)
CN1CCc2c(sc3nc(SCC(N)=O)n(-c4ccc(Cl)cc4)c(=O)c23)C1	GDH-TPI inh 32
Cc1cccc(/C=C(\c2nc3ccccc3[nH]2)S(=O)(=O)c2ccccc2)c1	none
COc1cccc(/C=C2\SC(N3CCCC(C)C3)=NC2=O)c1OC (centres undefined)	GDH-TPI inh 33
O=C(O)C1c2ccccc2C(=O)N(Cc2ccc(F)cc2)C1c1ccncc1 (centres undefined)	none
CCOC(=O)c1oc2cc(OCC(N)=O)ccc2c(=O)c1-c1ccc(OC)c(OC)c1	none
Cc1cc(C)n2nc(SCC(=O)Nc3ccccc3C)nc2n1	none
O=C(N/N=C/c1ccncc1)c1cc2c(ccc3ccccc32)o1	GDH-TPI inh 46.7
CC(C)(C)OC(=O)N(CCc1ccccc1)Cc1ccc(OCc2cccc(NC(=O)/C=C/c3ccccc3)c2)cc1	GDH-TPI inh 36 (no result: RecA intein inh)
Cc1ccc2ncc(NC(=O)c3ccc(F)cc3)c(=O)n2c1	GDH-TPI inh 33.0
Cc1cc(/C=N/NC(N)=S)c(C)n1-c1ccc(Cl)cc1	none
CC1(C)Cc2c(sc3ncnc(N)c23)CO1	none
COc1ccccc1C=NNC(=O)NN=Cc1ccccc1OC	GDH-TPI inh 31.5 (no result: RecA intein inh)
CCOC(=O)CC1=NN(c2ccccc2)C(=O)C1	RecA intein inh 66
O=C(O)c1cccc(Cn2c(Cl)c(/C=N/NC(=O)c3ccccc3)sc2=O)c1	GDH-TPI inh 55.5
CC1CN(c2oc(-c3cccs3)nc2C#N)CC(C)O1 (centres undefined)	FBA Mtb inh active
O=C(Nc1c(-c2ccc(C(F)(F)F)cc2)nc2ncccn12)C1CC1	none (no result: GDH-TPI inh, FBA Mtb inh, RecA intein inh)
C=CCn1c(-c2ccccc2)nc(=S)c2c1CC(C)(C)OC2	GDH-TPI inh 35
CC(C)(O)[C@@H]1Cc2c(ccc3ccc(=O)oc23)O1	FBA Mtb inh active
Cc1ccc(/C=C(\C#N)C(=O)NC(C)c2ccccc2)o1 (centres undefined)	GDH-TPI inh 33
Cc1[nH]c2ccccc2c1/C=N/NC(N)=S	GDH-TPI inh 37.0
Cc1c(NC(=S)N/N=C/c2ccc([N+](=O)[O-])cc2O)c(=O)n(-c2ccccc2)n1C	GDH-TPI inh 48
